For 17 molecules, Potency results are on record in PubChem BioAssay AID651599 (National Center for Advancing Translational Sciences (NCATS), 2012).

Inconclusive results are not listed. Entries that show only a call come without a potency. Active and inactive are the calls of the source. The call rests on the fitted dose curve; in most records, active means well fitted inhibition curve with a large enough effect; inconclusive means small, poorly fitted or top-dose-only effect; inactive means no such curve, though single readings can be large or run the other way.

The test addresses Tumor susceptibility gene 101 protein (Homo sapiens) (UniProt Q99816). The test can be described thus: qHTS Assay for Iinhibitors of HIV-1 Budding by Blocking the Interaction of PTAP/TSG101: Hit Validation in TR assay. The procedure, abridged: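 Texas Red-PTAP peptide (50 nM) binding to Tsg101 binding domain (10 uM), both final, in pH 7.5 HEPES buffer, read as polarization after 20 min at room temperature; compounds pinned before peptide addition.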

Sequence of Tumor susceptibility gene 101 protein (Homo sapiens) (Q99816 whole entry, looked up, the tested form may be a part): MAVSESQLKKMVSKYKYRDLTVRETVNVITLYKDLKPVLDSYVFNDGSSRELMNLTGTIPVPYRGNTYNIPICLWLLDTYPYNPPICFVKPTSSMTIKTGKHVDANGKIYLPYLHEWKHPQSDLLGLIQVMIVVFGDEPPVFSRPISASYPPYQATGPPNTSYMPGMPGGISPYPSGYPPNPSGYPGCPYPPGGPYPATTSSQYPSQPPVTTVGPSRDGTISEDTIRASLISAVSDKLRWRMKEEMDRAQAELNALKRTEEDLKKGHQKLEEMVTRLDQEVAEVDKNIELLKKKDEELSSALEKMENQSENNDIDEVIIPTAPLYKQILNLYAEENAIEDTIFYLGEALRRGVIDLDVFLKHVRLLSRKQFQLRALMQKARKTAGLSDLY

For `CC(=O)OCCn1c2nc(=O)[nH]c(=O)c-2nc2cc(C)c(C)cc21`, the Potency entry is “inactive”.
In the case of `N=c1oc2ccc3ccccc3c2cc1-c1nc(-c2ccccc2)cs1` it was “inactive”; in that of `Nc1cccc(N2C(=O)c3cccc4c(N)ccc(c34)C2=O)c1`, “inactive”; in that of `Cc1ccc(N2C(=O)c3cccc4c(N5CCN(C)CC5)ccc(c34)C2=O)c2cccnc12`, “inactive”.
With `CCCn1c(=N)c(S(=O)(=O)c2ccccc2)cc2c(=O)n3cccc(C)c3nc21` the entry was “inactive”; with `COc1cccc(C(=O)c2sc3nc(-c4ccccc4)cc(C(F)(F)F)c3c2N)c1`, “inactive”.
In the case of `Cc1ccc(C2C=C(c3ccccc3)Nc3nc(NS(C)(=O)=O)nn32)cc1` (configuration not stated) it was “inactive”.
Turning to `O=C(c1ccccc1)c1ccc(O)cc1O`, the Potency entry is “inactive”.
Regarding `COc1ccc(N(C(=O)c2snc(C(N)=O)c2N)C(C(=O)NC2CCCC2)c2ccc3ncccc3c2)cc1` (configuration not stated), the Potency entry is “inactive”.
In the case of `CSCC(C)N1CCC(n2nccc2NC(=O)CCCc2ccccc2)CC1` (configuration not stated) it was “inactive”.
With `Cc1ccc(NC(=O)/C(C#N)=C(\N)C(Cl)(Cl)Cl)nc1` the entry was “inactive”; with `Cc1nc2ccccc2n2c(O)c(CC(=O)O)cc12`, “inactive”.
In the case of `O=c1[nH]c(-[n+]2ccccc2)c(/C=N/NC([S-])=Nc2ccccc2)s1` it was “inactive”; in that of `CC(C)(C)c1ccc(C2C3=C(CCCC3=O)NC3=C2C(=O)c2ccccc23)cc1` (configuration not stated), “inactive”; in that of `CCN(C(=O)c1sc2nc3n(c(=O)c2c1C)CCCC3)c1ccccc1F`, “inactive”.
For `COc1ccc(CCn2c(NN=C(C)C)nc3c2c(=O)[nH]c(=O)n3C)cc1`, the Potency result is “inactive”.
For the molecule `ClCc1nc2ccccc2n1Cc1ccccc1`, the Potency result was “inactive”.
